Laboratory results taken from article PMC11062922 (Nature Chemical Biology, 2023).
Where two headings read alike, the source gives them in different places.

Assays:
Parameters in all cases: species or system human, MV4-11 + K-562 + COLO205 + SK-N-BE2 + OVCAR-8
[1] = test system: CDK7; details: read-out: apparent Kd; compound concentrations: 100 nM and 1000 nM (sheet 'Samples'), CATDS: 2.08118175664989E-2; n = 1
[2] = test system: CDKL5; details: read-out: apparent Kd; compound concentrations: 100 nM and 1000 nM (sheet 'Samples'), CATDS: 7.5103535509973398E-3; n = 1
[3] = test system: DYRK1A; details: read-out: apparent Kd, compound concentrations: 100 nM and 1000 nM (sheet 'Samples'), n = 1
[4] = test system: ERCC2; details: read-out: apparent Kd; compound concentrations: 100 nM and 1000 nM (sheet 'Samples'), CATDS: 2.0109331844810101E-2; n = 1
[5] = test system: FER; details: read-out: apparent Kd, compound concentrations: 100 nM and 1000 nM (sheet 'Samples'), n = 1
[6] = test system: FLT3; details: read-out: apparent Kd, compound concentrations: 100 nM and 1000 nM (sheet 'Samples'), n = 1
[7] = test system: LATS1; details: read-out: apparent Kd, compound concentrations: 100 nM and 1000 nM (sheet 'Samples'), n = 1
[8] = test system: MYLK3; details: read-out: apparent Kd, compound concentrations: 100 nM and 1000 nM (sheet 'Samples'), n = 1
[9] = test system: PLK4; details: read-out: apparent Kd, compound concentrations: 100 nM and 1000 nM (sheet 'Samples'), n = 1
[10] = test system: PRKAA1; details: read-out: apparent Kd, compound concentrations: 100 nM and 1000 nM (sheet 'Samples'), n = 1
[11] = test system: PRKCD; details: read-out: apparent Kd; compound concentrations: 100 nM and 1000 nM (sheet 'Samples'), CATDS: 8.2492592697018703E-3; n = 1
[12] = test system: PRKD2; details: read-out: apparent Kd; compound concentrations: 100 nM and 1000 nM (sheet 'Samples'), CATDS: 9.3127707603308692E-3; n = 1
[13] = test system: PRKD3; details: read-out: apparent Kd; compound concentrations: 100 nM and 1000 nM (sheet 'Samples'), CATDS: 8.3087862400952096E-3; n = 1
[14] = test system: PTK2B; details: read-out: apparent Kd, compound concentrations: 100 nM and 1000 nM (sheet 'Samples'), n = 1
[15] = test system: PTK2; details: read-out: apparent Kd, compound concentrations: 100 nM and 1000 nM (sheet 'Samples'), n = 1
[16] = test system: RPS6KA6; details: read-out: apparent Kd, compound concentrations: 100 nM and 1000 nM (sheet 'Samples'), n = 1
[17] = test system: STK10; details: read-out: apparent Kd, compound concentrations: 100 nM and 1000 nM (sheet 'Samples'), n = 1
[18] = test system: TNK2; details: read-out: apparent Kd; compound concentrations: 100 nM and 1000 nM (sheet 'Samples'), CATDS: 1.6319458510121398E-2; n = 1
[19] = test system: MARK4; details: read-out: apparent Kd; compound concentrations: 100 nM and 1000 nM (sheet 'Samples'), CATDS: 1.5249165601859399E-2; n = 1

## CCOC(=O)N1CCC(n2cnc(-c3ccc(F)cc3)c2-c2ccnc(N)n2)CC1 [SB-219952]
[1]
  potency estimated from few doses: 0.201 µM
[2]
  potency estimated from few doses: 2.17 µM
[3]; CATDS: 7.51253046880054E-3
  potency estimated from few doses: 2.17 µM
[4]
  potency estimated from few doses: 0.213 µM
[5]; CATDS: 1.3888971219533201E-2
  potency estimated from few doses: 0.416 µM
[6]; CATDS: 8.0965887805869007E-3
  potency estimated from few doses: 1.63 µM
[7]; CATDS: 8.0711896225058692E-3
  potency estimated from few doses: 1.65 µM
[8]; CATDS: 7.2973663588222501E-3
  potency estimated from few doses: 2.47 µM
[9]; CATDS: 1.18225591983295E-2
  potency estimated from few doses: 0.582 µM
[10]; CATDS: 1.3066263921832201E-2
  potency estimated from few doses: 0.471 µM
[11]
  potency estimated from few doses: 1.53 µM
[12]
  potency estimated from few doses: 1.05 µM
[13]
  potency estimated from few doses: 1.49 µM
[14]; CATDS: 1.55357941259002E-2
  potency estimated from few doses: 0.336 µM
[15]; CATDS: 1.3544498558995E-2
  potency estimated from few doses: 0.438 µM
[16]; CATDS: 1.4323736759091399E-2
  potency estimated from few doses: 0.392 µM
[17]; CATDS: 9.6073353466608804E-3
  potency estimated from few doses: 0.964 µM
[18]
  potency estimated from few doses: 0.307 µM

## COc1ccc(Nc2ncc(C#N)c(Nc3ccccc3C(N)=O)n2)cc1N1CCN(C)CC1.Cl [GSK1558669A]
[3]; CATDS: 6.6106373934709103E-3
  potency estimated from few doses: 0.954 µM
[5]; CATDS: 1.1172004845485001E-2
  potency estimated from few doses: 0.137 µM
[6]; CATDS: 2.0604812795468701E-2
  potency estimated from few doses: 0.0351 µM
[7]; CATDS: 9.7361630406248897E-3
  potency estimated from few doses: 0.205 µM
[19]
  potency estimated from few doses: 0.0644 µM
[8]; CATDS: 2.6075418388892199E-2
  potency estimated from few doses: 0.0231 µM
[9]; CATDS: 7.9359519159901901E-3
  potency estimated from few doses: 0.415 µM
[10]; CATDS: 2.0149023571651901E-2
  potency estimated from few doses: 0.0366 µM
[14]; CATDS: 1.3529380969040701E-2
  potency estimated from few doses: 0.0845 µM
[15]; CATDS: 4.75918589440152E-2
  potency estimated from few doses: 0.00926 µM
[16]; CATDS: 2.0856200348519E-2
  potency estimated from few doses: 0.0343 µM
[17]; CATDS: 1.0596963300075399E-2
  potency estimated from few doses: 0.159 µM
